Unmarked numbers belong to inactive results. Inconclusive results are not listed. Activity calls are given as the source filed them. Unless noted, calls come from the whole dose curve; as a rule, active = well fitted curve in the direction sought with a large enough effect in the repeat runs; inconclusive = weak or mixed curves; inactive = no such curve, though single readings can be large; an effect the other way counts as inactive or inconclusive.

The nature of assay [1]: qHTS RealTime-Glo MT Cell Viability Assay in HEK293 cells - 0 hour (AID 1224880). Note: top concentration of the series differs between compounds; nearly all actives have a fitted effect of over 45% in size. Summed up: (§1)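 Luminescence, which tracks viable cell number through reduction of the prosubstrate to a NanoLuc substrate, was read over continuous 37 C culture. Cells (600/well) were premixed with reagent and rested 5 h before 23 nL of compound in DMSO was pinned.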
On the technique in general: Quantitative high-throughput screening tests each substance at several concentrations.

The nature of assay [2]: A CellTox Green Cytotoxicity Assay to monitor cytotoxicity in HEK293 cells - 32 hour (AID 1224881). Note: nearly all actives have a fitted effect of over 40% in size. Note: potency is the fitted concentration of half-maximal effect. Summed up: (§2)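 Fluorescence from a DNA-binding dye excluded by viable cells was measured repeatedly in the same HEK293 wells (600 cells/well) during continuous compound exposure at 37 C. Each assay gives one read point: 0, 8, 16, 24, 32 or 40 h.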
A short description of assay [3]: A CellTox Green Cytotoxicity Assay to monitor cytotoxicity in HepG2 cells - 0 hour (AID 1224882). Note: nearly all actives have a fitted effect of over 35% in size. Note: potency is the fitted concentration of half-maximal effect. Summed up:
(§3)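 Real-time cytotoxicity: fluorescence of a cell-impermeant cyanine dye binding DNA of dead HepG2 cells, measured repeatedly (0–40 h) during compound exposure at 37 C. Cells seeded 600/well with reagent, dosed after 5 h.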

The nature of assay [4]: A CellTox Green Cytotoxicity Assay to monitor cytotoxicity in HepG2 cells - 32 hour (AID 1224883). Note: nearly all actives have a fitted effect of over 50% in size. Note: potency is the fitted concentration of half-maximal effect. Summed up:
as §3

A short description of assay [5]: A CellTox Green Cytotoxicity Assay to monitor cytotoxicity in HEK293 cells - 8 hour (AID 1224884). Note: nearly all actives have a fitted effect of over 35% in size. Note: potency is the fitted concentration of half-maximal effect. Summed up:
as §2

Assay [6] in a line: qHTS RealTime-Glo MT Cell Viability Assay in HepG2 cells - 16 hour (AID 1224885). Note: nearly all actives have a fitted effect of over 50% in size. Summed up:
(§4)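 HepG2 cells were seeded at 600 cells/well together with NanoLuc luciferase and a cell-permeant prosubstrate, preincubated 5 h at 37 C/5% CO2, then pin-dosed with compounds in DMSO. Nonlytic luminescence from viable cells was read at each time point.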

Assay [7] in a line: qHTS RealTime-Glo MT Cell Viability Assay in HEK293 cells - 24 hour (AID 1224886). For activity change, negative = cytotoxicity: top concentration of the series differs between compounds. Note: nearly all actives have a fitted effect of over 50% in size. Note: potency is the fitted concentration of half-maximal effect. Summed up:
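HEK293 cells were seeded at 600 cells/well together with NanoLuc luciferase and cell-permeant prosubstrate, preincubated 5 h at 37 C/5% CO2, then given compound in DMSO by pintool. Luminescence from viable-cell prosubstrate reduction was read repeatedly over 40 h.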

The nature of assay [8]: qHTS RealTime-Glo MT Cell Viability Assay in HEK293 cells - 8 hour (AID 1224887). For activity change, negative = cytotoxicity: top concentration of the series differs between compounds. Note: nearly all actives have a fitted effect of over 50% in size. Note: potency is the fitted concentration of half-maximal effect. Summed up:
as §1

Assay [9] can be described thus: A CellTox Green Cytotoxicity Assay to monitor cytotoxicity in HEK293 cells - 16 hour (AID 1224888). Note: nearly all actives have a fitted effect of over 35% in size. Summed up:
as §2

Assay [10] in a line: qHTS RealTime-Glo MT Cell Viability Assay in HepG2 cells - 0 hour (AID 1224889). Note: nearly all actives have a fitted effect of over 50% in size. Summed up: as §4
Assay [11] is described as follows: qHTS assay to identify small molecule antagonists of the estrogen receptor alpha (ER-alpha) signaling pathway using the BG1 cell line in the presence of 0.1 nM 17-beta-estradiol - cell viability counter screen (AID 1259241). Note: nearly all actives have a fitted effect of over 40% in size. Summed up: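 Cells were plated and left 24 hr, compounds in DMSO were pinned in, 17beta-estradiol was added to 0.1 nM final, and after 22 hr CellTiter-Fluor reagent was added for 30 min before fluorescence was read.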

The nature of assay [12]: qHTS assay to identify small molecule antagonists of the androgen receptor (AR) signaling pathway using the MDA cell line in the presence of 0.5 nM R1881 - cell viability counter screen (AID 1259242). Note: nearly all actives have a fitted effect of over 45% in size. Summed up: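 Live-cell protease activity was measured by CellTiter-Fluor fluorescence after 30 min. Before that, MDA-kb2 MMTV-luciferase cells had 16 hr at 37C without CO2, exposed to test compounds and 0.5 nM R1881 final.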

Assay [13] deals with Estrogen receptor (Homo sapiens) (UniProt P03372). The assay can be described thus: qHTS assay to identify small molecule antagonists of the estrogen receptor alpha (ER-alpha) signaling pathway using the BG1 cell line in the presence of 0.1 nM 17-beta-estradiol (AID 1259244). Note: nearly all actives have a fitted effect of over 50% in size. Summed up: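 Luciferase luminescence (ONE-Glo, 30 min at room temperature) was read after 22 hr at 37C exposure to compounds plus 17beta-estradiol at 0.1 nM final. Cells were VM7Luc4E2 with endogenous ER-alpha and an ERE-driven luciferase, pre-cultured 5 days in hormone-depleted medium.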
Estrogen receptor (Homo sapiens), sequence (P03372 whole entry, looked up): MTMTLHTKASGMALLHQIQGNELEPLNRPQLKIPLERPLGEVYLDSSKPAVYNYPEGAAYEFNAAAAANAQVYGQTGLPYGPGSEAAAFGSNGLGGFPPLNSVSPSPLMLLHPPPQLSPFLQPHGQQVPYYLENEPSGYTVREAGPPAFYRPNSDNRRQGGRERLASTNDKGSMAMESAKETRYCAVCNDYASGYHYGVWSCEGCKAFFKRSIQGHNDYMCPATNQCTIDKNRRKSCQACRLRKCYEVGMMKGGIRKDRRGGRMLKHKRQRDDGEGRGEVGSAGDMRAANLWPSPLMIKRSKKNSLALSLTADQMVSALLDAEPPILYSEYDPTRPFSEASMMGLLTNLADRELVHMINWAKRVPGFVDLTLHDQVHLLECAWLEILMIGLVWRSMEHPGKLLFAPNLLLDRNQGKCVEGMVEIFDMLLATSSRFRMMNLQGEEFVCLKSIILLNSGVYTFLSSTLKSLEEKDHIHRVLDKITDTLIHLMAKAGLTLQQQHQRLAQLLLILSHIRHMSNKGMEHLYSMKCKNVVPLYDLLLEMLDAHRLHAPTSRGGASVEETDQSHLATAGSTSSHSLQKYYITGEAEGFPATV

The nature of assay [14]: qHTS assay to identify small molecule HDAC inhibitors (AID 1259364). Note: top concentration of the series differs between compounds; nearly all actives have a fitted effect of over 45% in size. Summed up: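 Luminescence read after 30 min room-temperature HDAC-Glo incubation measures cellular class I/II HDAC activity. Compounds were applied for 2 hr at 37 C to HCT-116 wild-type cells seeded the day before.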
A short description of assay [15]: qHTS assay to identify small molecule HDAC inhibitors - cell viability counter screen (AID 1259365). Summed up:
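Counter screen in wild-type HCT-116 cells: compounds dissolved in DMSO are pin-transferred onto overnight-plated cells and left 2hr at 37C. ATP-based CellTiter-Glo luminescence then measures viable cells.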

Assay [16] in a line: A CellTox Green Cytotoxicity Assay to monitor cytotoxicity in HepG2 cells - 8 hour (AID 1224890). Note: nearly all actives have a fitted effect of over 45% in size. Note: potency is the fitted concentration of half-maximal effect. Summed up:
as §3

Assay [17] concerns the target Androgen receptor (Homo sapiens) (UniProt P10275). The experiment in a line: qHTS assay to identify small molecule antagonists of the androgen receptor (AR) signaling pathway using the MDA cell line in the presence of 0.5 nM R1881 (AID 1259243). Note: nearly all actives have a fitted effect of over 50% in size. Summed up:
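Luminescent reporter readout (ONE-Glo, 30 min, room temperature) after 16 hr co-treatment of MDA-kb2 cells with test compounds and 0.5 nM R1881 final, at 37C without CO2. The MMTV-driven luciferase responds to both AR and GR.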

Assay [18] in a line: qHTS assay to identify small molecule phospholipidosis (PLD) inducers (AID 1259344; active = well fitted curve in the direction sought with a large enough effect; an effect the other way counts as inactive or inconclusive). Summed up:
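After 4 h attachment on collagen I, HepG2 cells were dosed with compound alongside LipidTOX Red, kept 24 h at 37 C, fixed, and imaged for lamellar phospholipid pits.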

Assay [19] in a line: qHTS assay to identify small molecule agonists of the sonic hedgehog signaling (Shh) pathway - cell viability counter screen (AID 1259366). Note: nearly all actives have a fitted effect of over 50% in size. Summed up: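 Cells are plated at 2,000 per well and left 4hr at 37C, 5% CO2 before compound addition. After 23hr of treatment, CellTiter-Fluor reagent is added for 1hr at 37C and fluorescence is measured.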
Assay [20] is described as follows: qHTS assay to identify small molecule antagonists of the sonic hedgehog signaling (Shh) pathway - cell viability counter screen (AID 1259367). Note: nearly all actives have a fitted effect of over 55% in size. Summed up: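 Conditioned medium drove Shh signaling in 3T3 Gli1-Luc cells exposed to compounds at 37C and 5% CO2. Viability was determined from CellTiter-Fluor fluorescence, with reagent incubated 1 hr after 23 hr of treatment.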
% is set by controls: 0 for no effect and ±100 for the full control effect.

Androgen receptor (Homo sapiens), sequence (P10275 whole entry, looked up): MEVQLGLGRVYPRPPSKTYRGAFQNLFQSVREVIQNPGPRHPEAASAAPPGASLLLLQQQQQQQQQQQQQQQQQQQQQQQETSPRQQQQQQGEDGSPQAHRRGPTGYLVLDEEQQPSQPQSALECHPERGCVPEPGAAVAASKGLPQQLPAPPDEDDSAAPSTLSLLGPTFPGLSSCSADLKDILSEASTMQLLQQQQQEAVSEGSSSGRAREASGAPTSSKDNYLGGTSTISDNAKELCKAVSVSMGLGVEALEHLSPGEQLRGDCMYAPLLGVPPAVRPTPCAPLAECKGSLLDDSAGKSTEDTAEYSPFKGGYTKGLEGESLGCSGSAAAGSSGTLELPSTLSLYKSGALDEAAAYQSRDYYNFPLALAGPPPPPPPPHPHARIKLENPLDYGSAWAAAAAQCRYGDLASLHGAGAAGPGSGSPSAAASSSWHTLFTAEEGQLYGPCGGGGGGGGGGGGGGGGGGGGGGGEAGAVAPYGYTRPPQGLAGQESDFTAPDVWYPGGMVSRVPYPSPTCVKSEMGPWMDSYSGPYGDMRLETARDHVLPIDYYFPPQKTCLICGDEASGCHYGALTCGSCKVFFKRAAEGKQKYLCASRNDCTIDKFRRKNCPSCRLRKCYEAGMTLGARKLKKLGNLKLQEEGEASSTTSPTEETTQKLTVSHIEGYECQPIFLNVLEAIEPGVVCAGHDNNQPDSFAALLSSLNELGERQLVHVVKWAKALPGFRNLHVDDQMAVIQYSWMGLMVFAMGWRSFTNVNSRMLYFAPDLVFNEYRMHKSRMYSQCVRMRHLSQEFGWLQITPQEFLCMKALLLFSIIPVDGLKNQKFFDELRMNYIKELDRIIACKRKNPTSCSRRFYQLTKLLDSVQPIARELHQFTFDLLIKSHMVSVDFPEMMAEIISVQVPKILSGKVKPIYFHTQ

In the case of `C=C(C)[C@H]1CC=C(C)CC1`, the call in assay [1], in assay [6], in assay [11], in assay [12], in assay [13] and in assay [15] was inactive. Besides, the Potency entry in assay [2], in [3], in assay [4], in assay [5], in [7] and in assay [8] was “inactive” each time. Besides, the Potency result in assay [9], in assay [10] and in assay [14] was “inactive” in each case.
As for `NC(N)=NS(=O)(=O)c1ccc(N)cc1`, the call in assay [1], in assay [6], in assay [11], in assay [12], in assay [13] and in assay [15] was inactive. Also, the molecule was called inactive in assay [20]. Also, the Potency entry in assay [2], in [3], in assay [4], in [5], in assay [7] and in assay [8] was “inactive” throughout. For the same molecule, the Potency result in assay [10], in assay [16], in [17], in [18], in [14] and in assay [19] was “inactive” each time.
Regarding `CCN(CC)C(=O)c1ccc(O)c(OC)c1`, the result in assay [1], in assay [6], in assay [11], in assay [12], in [13] and in [15] was inactive. Also, the molecule was called inactive in assay [20]. Also, the Potency entry in [2], in assay [3], in assay [4], in [5], in assay [7] and in assay [8] was “inactive” throughout. In addition, the Potency result in [10], in [16], in assay [18], in assay [14] and in assay [19] was “inactive” in each case.
For `Nc1ccn(C2CO[C@H](CO)O2)c(=O)n1` (some centres not stated), the result in assay [1], in [6], in assay [11], in [12], in assay [13] and in assay [15] was inactive. In assay [20], the call was inactive. In addition, the Potency in [2] is 19 µM (active); in [3], 26.8 µM (active); in [4] it was 5.35 µM (active); in assay [5], 16.9 µM (active); in [16], 19 µM (active). The Potency result in assay [7], in [8], in [10], in assay [14] and in assay [19] was “inactive” in each case. In assay [18], the PLD induction is 4.48% [at 7.66 µM].
With `C=C(C)C(=O)OCCCCCCCCCCCCCCCCCC`, the activity change, negative = cytotoxicity is 4.5% [at 15.8 µM] in assay [1]; 11.4% [at 15.8 µM] in assay [7]; 4.13% [at 15.8 µM] in assay [8]; -1.29% [at 15.8 µM] in [10]; 10.5% [at 19 µM] in [11]; 3.83% [at 19 µM] in assay [15]. Moreover, the cytotoxicity increase was 3.44% [at 15.8 µM] in [2], -0.434% [at 15.8 µM] in assay [4] and -3.54% [at 15.8 µM] in assay [5]. Besides, the cytotoxicity in assay [3] was 0.514% [at 15.8 µM]. Moreover, the activity change, negative = cytotoxic in assay [6] is 0.444% [at 15.8 µM]. Besides, in assay [9], the activity change is 0.239% [at 15.8 µM, stronger effect = higher value]. The viability change, negative = cytotoxic in [12] was 1.71% [at 19 µM]; in assay [19] it was -3.3% [at 19 µM]; in assay [20], -2.33% [at 19 µM]. The activity change, negative = inhibition in [13] was 9.23% [at 19 µM]; in [14], 1.5% [at 19 µM].
Take `CCn1c(=O)c2c(nc(/C=C/c3ccc(OC)c(OC)c3)n2C)n(CC)c1=O`: the molecule was called inactive in assay [1], in assay [6], in assay [11], in assay [12] and in assay [15]. The Potency result in assay [2], in assay [3], in [4], in [5], in [9] and in assay [16] was “inactive” each time. The Potency entry in [14] and in assay [19] was “inactive” in each case. Moreover, the Potency is 1.69 µM (active) in [7] and 1.51 µM (active) in assay [8].
